USP30 inh = human USP30 deubiquitinase inhibition; purified USP30, Ub-rhodamine cleavage fluorescence; inhibition, % at 25 µM; Q70CQ3; 47,000 tested, 5.3% active; AID 1645860
USP17 inh = inhibitors of human USP17 deubiquitinase; 47,000 tested, 6.5% active; purified USP17, Ub-rhodamine cleavage fluorescence, 3 h; A8MUK1; inhibition, % at 50 µM
USP28 block = human USP28 deubiquitinase inhibition | Q96RU2 | 47,000 tested, 3% active | inhibition, % at 25 µM | purified USP28, Ub-rhodamine cleavage fluorescence, 30 min
OTUD3 block = blocks human OTUD3 ubiquitin-rhodamine cleavage. inhibition, % at 25 µM. Q5T2D3. purified OTUD3, Ub-rhodamine fluorescence, 2 h. 47,000 tested, 0.7% active. AID 1645858
Target sequence (Q5T2D3 whole entry, looked up): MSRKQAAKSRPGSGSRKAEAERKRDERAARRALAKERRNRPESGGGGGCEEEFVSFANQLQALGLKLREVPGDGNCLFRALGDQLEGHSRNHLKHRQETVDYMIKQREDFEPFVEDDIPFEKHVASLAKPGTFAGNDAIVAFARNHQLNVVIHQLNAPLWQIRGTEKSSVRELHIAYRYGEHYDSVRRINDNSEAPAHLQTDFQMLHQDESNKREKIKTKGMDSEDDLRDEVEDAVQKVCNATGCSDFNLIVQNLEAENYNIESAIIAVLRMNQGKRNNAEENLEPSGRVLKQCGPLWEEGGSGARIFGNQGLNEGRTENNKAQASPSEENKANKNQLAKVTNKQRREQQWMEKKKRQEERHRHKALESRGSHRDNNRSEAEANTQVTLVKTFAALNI
Numbers without * were called inactive; nt = no result given. An excerpt weighted towards active compounds, which were near 11% of everything screened. No stated cut-off is given here; in the data, active means inhibition above about 30%; inactive means the rest.

SMILES	USP30 inh	USP17 inh	USP28 block	OTUD3 block
Clc1ccc2nc3c(c(Nc4[nH]ncc4-c4ccccc4)c2c1)CCC3	16.5	19.4	12.8	14.4
O=C(COC(=O)c1ccc2ncsc2c1)Nc1ccccc1F	-0.1	61.3*	2.4	-4.4
O=C(NCc1ccc2c(c1)OCO2)c1cc2c(s1)CCC2	29.6	47.9*	44.1*	21.9
O=C(COc1ccc(Cl)cc1)Nc1ccc2c(c1)CCC(=O)N2Cc1ccccc1	11.4	2.8	2.8	0.5
COc1ccccc1NS(=O)(=O)c1ccc(C)c(C(=O)OCC(=O)N(CCc2ccccc2)Cc2ccccc2)c1	10.1	-0.6	12.8	13.4
O=C(CS(=O)(=O)c1[nH]c(-c2ccc(F)cc2)nc1-c1ccccc1)Nc1ccc(F)cc1	-17.5	0.1	-1.0	-5.5
COc1ccc(CCNC(=O)[C@@H](NC(=O)N2CCn3c2nc2ccccc23)C(C)C)cc1OC	0.0	-6.8	0.5	5.0
Cc1ccc(NC(=O)N2CCC3(CC2)NC(=O)C(CC(C)C)NC3=O)cc1 (stereo not drawn)	46.1*	43.2*	17.4	24.8
COc1ccccc1CC(=O)NCc1ccc(-c2nc(C)ncc2-c2cc(C)no2)cc1	14.6	9.1	7.6	5.3
Cc1ccccc1NS(=O)(=O)c1cc2[nH]c3c(c2cc1C)C(=O)CCC3	68.8*	58.3*	57.1*	10.6
O=C(CCc1nnc2n(CCc3ccccc3)c(=O)c3ccccc3n12)N1CCN(C(=O)c2ccco2)CC1	-11.7	0.9	-7.7	-2.3
COc1ccccc1N(C)S(=O)(=O)c1ccc(C(=O)NCCc2ccc(F)cc2)cc1	3.8	-2.6	-4.5	-0.5
O=C(Nc1ccccc1F)c1oc(=O)c2ccccc2c1-c1ccccc1	-4.3	-9.7	-20.2	-15.1
O=C(Nc1ccc(S(=O)(=O)c2cccc(C(F)(F)F)c2)cc1)c1ccc(F)cc1	41.2*	-3.0	13.7	-7.2
CC1CCN(S(=O)(=O)c2c[nH]c(-c3nnc(C(=O)N4CCCC4)o3)c2)CC1	46.6*	27.6	19.4	15.6
O=C(Cc1cc(-c2ccc(F)cc2)on1)NCc1ccccc1	0.0	59.8*	-3.9	0.2
COc1ccc(-n2cc(C(=O)NC(C)c3ccc4c(c3)OCCO4)c3ccccc3c2=O)cc1 (stereo not drawn)	36.0*	21.6	25.3	6.8
O=C(Nc1ccc(-n2cccc2)c(Cl)c1)c1cccc([N+](=O)[O-])c1	-65.4	26.5	-30.5	-6.1
Cc1cc(=O)c2c(O)oc(O)c3c(O)cc(=O)c1c32	-117.9	68.3*	9.0	-1.7
CSc1ccccc1NC(=O)N1CCC2(CC1)NC(=O)C(CC(C)C)NC2=O (stereo not drawn)	-0.7	-4.8	-1.8	0.0
O=C1NC2(CCCCCC2)C(=O)N1Cc1nc(-c2ccc(Cl)cc2)no1	-33.9	39.5*	-12.2	0.8
Cc1cc(N2C(=O)c3oc4ccc(Cl)cc4c(=O)c3C2c2cccc(OCc3ccccc3)c2)no1 (stereo not drawn)	30.0	12.6	6.9	11.3
COc1ccc2c(C)c(CCC(=O)N3CCN(c4ccccc4)CC3)c(=O)oc2c1	12.9	1.0	8.2	7.1
O=C(NCCc1ccccc1)c1ccc2c(=O)n(CCC3=CCCCC3)c(=O)[nH]c2c1	-0.2	-9.4	0.2	2.9
Cc1cc(C)cc(N2CC(C)Cn3c2nc2c3c(=O)n(CC(=O)OCc3ccccc3)c(=O)n2C)c1 (stereo not drawn)	0.8	0.0	-0.5	5.2
SMILES	USP30 inh	USP17 inh	USP28 block	OTUD3 block
COc1ccc(OC)c(CCNC(=O)CCC2=NS(=O)(=O)c3ccc(C(F)(F)F)cc3N2)c1	33.1*	76.6*	18.3	15.1
Cc1cc(C)c(O)c(-c2cc(C(=O)Nc3ccccc3Cl)[nH]n2)c1	46.1*	68.3*	19.0	10.6
O=C(Nc1ccc2c(c1)OCCCO2)c1cc(S(=O)(=O)N2CCCCC2)ccc1N1CCCC1	78.4*	68.3*	29.8	21.5
O=C(Nc1cccc(Cl)c1Oc1ccc(S(=O)(=O)N2CCOCC2)cc1)C(F)(F)F	-5.7	1.2	8.0	3.0
COc1ccc(S(=O)(=O)Nc2ccccc2[N+](=O)[O-])cc1OC	nt	-16.7	nt	3.2
CCC(C)[C@H](NC(=O)N1CCn2c1nc1ccccc12)C(=O)NCCc1ccccc1 (stereo partly drawn)	30.0*	35.5*	24.8	9.0
CCOc1cc2c(cc1OCC)C(c1cc3c(cc1Br)OCO3)NCC2 (stereo not drawn)	-6.6	-6.8	0.6	-5.8
COc1ccccc1CNC(=O)Cn1c(C)nc2onc(C)c2c1=O	34.8*	16.1	13.2	11.8
O=C(/C=C/c1ccco1)c1cccc([N+](=O)[O-])c1	3.1	82.9*	46.1*	47.2*
CCOC(=O)C(Cc1ccccc1)NC(=O)Cn1nnc(-c2ccccc2)n1 (stereo not drawn)	35.1*	26.8	14.8	15.7
